From PubChem BioAssay
The source made the active and inactive calls.

What was measured:
[1] = optical density shifts of acrAB sulA E. coli – strain DRC41, OD650, 48 h, E. coli filamentation inducer project, primary screen (AID 1152); conditions: higher = more signal, called active from +8 up or from −8 down;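 note: E. coli MC1000 strain DRC41 lacking acrAB efflux pump and sulA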
[2] = probe aLefty1 binding on compound microarray – biochemical, small-molecule microarray, 635/667 nm fluorescence, primary screen (AID 1153); conditions: higher = more signal;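 note: score merges spot fluorescence with signal-to-noise ratio from the scanned slide images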
[3] = plasmodial surface anion channel blockers, osmotic lysis – cell-based, P. falciparum Indochina, OD700, 1 h, primary screen (AID 1154); conditions: P. falciparum Indochina infected RBC osmotic lysis, higher = more signal, called active from +8 up or from −8 down
[4] = plasmodial surface anion channel blockers, osmotic lysis – cell-based, P. falciparum Indochina, OD700, 2 h, primary screen (AID 1155);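 note: lysis reports solute entry through the parasite surface anion channel PSAC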; conditions: P. falciparum Indochina infected erythrocytes, higher = more signal, called active from +8 up or from −8 down
[5] = changes in parasitized red cell lysis, either direction – P. falciparum Indochina, OD700, 3 h, PSAC antagonist project, primary screen (AID 1156); conditions: P. falciparum-infected erythrocytes, osmotic lysis, higher = more signal, called active from +8 up or from −8 down
[6] = plasmodial surface anion channel blockers, osmotic lysis – cell-based, P. falciparum Indochina, OD700, 18 h, primary screen (AID 1157); conditions: P. falciparum Indochina infected erythrocytes, osmotic lysis OD700, 18 h; higher = more signal, called active from +8 up or from −8 down
[7] = S6 kinase pathway phospho-S6 level changes – cell-based, A549, cytoblot, luminescence, serum-stimulated, primary screen (AID 1158); conditions: 5 h, higher = more signal;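 note: serum-stimulated A549 lung adenocarcinoma cells; signal is phosphorylated S6 detected by cytoblot immunostaining with HRP secondary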
[8] = molecular target: NADPH oxidase 2 (Homo sapiens) (UniProt P04839); assay: compounds shifting NOX2 Amplex Red fluorescence – cell-based, HEK293-NOX2, PMA-stimulated, NOX inhibitor project, primary screen (AID 1159); conditions: 45 min, higher = more signal, called active from +8 up or from −8 down; note: test concentration not given here
[9] = molecular target: NADPH oxidase 4 (Homo sapiens) (UniProt Q9NPH5); assay: compounds shifting NOX4 Amplex Red fluorescence – cell-based, HEK293-NOX4, tetracycline-induced, NOX inhibitor project, primary screen (AID 1160); conditions: HEK293-NOX4, Amplex Red H2O2 fluorescence, 45 min; higher = more signal, called active from +8 up or from −8 down
[10] = molecular target: NADPH oxidase 5 (Homo sapiens) (UniProt Q96PH1); assay: compounds shifting NOX5 Amplex Red fluorescence – cell-based, HEK293-NOX5, NOX inhibitor project, primary screen (AID 1161); conditions: HEK293-NOX5, ionomycin, 45 min, higher = more signal
NADPH oxidase 5 (Homo sapiens), sequence (Q96PH1 whole entry, looked up): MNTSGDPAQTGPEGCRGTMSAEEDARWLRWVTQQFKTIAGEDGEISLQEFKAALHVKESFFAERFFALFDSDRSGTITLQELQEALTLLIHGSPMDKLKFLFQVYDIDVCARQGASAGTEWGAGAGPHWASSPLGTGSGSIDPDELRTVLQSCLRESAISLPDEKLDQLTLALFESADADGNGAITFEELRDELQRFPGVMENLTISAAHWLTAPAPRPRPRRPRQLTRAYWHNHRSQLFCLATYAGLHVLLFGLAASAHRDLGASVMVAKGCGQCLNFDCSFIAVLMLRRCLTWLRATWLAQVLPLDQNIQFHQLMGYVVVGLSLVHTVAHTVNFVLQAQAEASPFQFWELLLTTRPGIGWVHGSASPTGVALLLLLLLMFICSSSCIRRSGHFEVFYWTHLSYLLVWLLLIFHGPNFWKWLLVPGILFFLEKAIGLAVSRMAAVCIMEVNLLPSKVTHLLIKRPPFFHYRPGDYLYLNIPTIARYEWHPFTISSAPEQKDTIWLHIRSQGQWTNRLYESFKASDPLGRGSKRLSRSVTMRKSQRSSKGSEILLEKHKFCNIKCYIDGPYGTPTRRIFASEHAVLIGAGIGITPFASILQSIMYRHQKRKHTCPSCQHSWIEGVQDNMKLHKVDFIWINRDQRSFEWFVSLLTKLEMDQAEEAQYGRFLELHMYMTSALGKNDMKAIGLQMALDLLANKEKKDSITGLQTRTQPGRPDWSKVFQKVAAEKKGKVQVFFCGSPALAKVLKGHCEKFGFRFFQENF

NADPH oxidase 4 (Homo sapiens), sequence (Q9NPH5 whole entry, looked up): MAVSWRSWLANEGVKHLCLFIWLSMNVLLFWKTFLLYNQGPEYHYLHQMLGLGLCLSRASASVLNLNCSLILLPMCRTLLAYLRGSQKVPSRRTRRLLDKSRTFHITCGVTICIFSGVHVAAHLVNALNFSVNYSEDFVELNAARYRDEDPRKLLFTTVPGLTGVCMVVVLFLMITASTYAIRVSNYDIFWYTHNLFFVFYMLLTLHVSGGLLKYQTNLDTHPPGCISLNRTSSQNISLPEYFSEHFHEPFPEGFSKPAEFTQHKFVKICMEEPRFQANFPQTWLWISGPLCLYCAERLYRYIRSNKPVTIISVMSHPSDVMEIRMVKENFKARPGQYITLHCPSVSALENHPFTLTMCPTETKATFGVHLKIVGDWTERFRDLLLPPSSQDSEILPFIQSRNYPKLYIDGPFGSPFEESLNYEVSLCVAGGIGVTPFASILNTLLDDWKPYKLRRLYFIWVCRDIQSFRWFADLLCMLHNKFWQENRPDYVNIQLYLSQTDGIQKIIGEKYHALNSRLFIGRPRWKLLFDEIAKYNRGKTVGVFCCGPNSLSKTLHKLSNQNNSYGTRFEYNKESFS
NADPH oxidase 2 (Homo sapiens), sequence (P04839 whole entry, looked up): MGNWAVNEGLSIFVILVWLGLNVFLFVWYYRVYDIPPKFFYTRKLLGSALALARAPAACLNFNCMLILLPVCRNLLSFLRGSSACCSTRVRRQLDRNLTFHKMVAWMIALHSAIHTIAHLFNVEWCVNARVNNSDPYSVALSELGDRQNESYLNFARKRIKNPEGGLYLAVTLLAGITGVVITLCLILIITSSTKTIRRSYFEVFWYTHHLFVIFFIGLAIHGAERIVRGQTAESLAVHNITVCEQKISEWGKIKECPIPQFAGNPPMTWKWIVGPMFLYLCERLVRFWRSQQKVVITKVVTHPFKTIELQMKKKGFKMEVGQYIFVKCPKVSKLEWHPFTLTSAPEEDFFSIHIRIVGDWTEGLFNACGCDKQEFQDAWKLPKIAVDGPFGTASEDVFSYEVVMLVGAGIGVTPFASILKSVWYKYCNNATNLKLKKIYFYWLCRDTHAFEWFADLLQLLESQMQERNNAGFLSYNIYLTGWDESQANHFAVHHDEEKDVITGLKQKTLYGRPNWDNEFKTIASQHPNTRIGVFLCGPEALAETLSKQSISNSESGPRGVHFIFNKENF

SMILES	z-score [1]	composite z-score [2]	z-score [3]	z-score [4]	z-score [5]	z-score [6]	z-score [7]	z-score [8]	z-score [9]	z-score [10]
CCCN1C(=O)[C@]2(Cc3ccccc31)N=C(c1ccc(OCCCO)cc1)O[C@@H]2c1ccccc1	-0.753 (inactive)	0.643	30.9 (active)	25.5 (active)	3.13 (inactive)	2.19 (inactive)	0.117	-3 (inactive)	-0.843 (inactive)	-1.8
CCOc1cc(C(O)C2C=CC3C(=O)NC(=O)C3N2Nc2ccc(Cl)cc2Cl)ccc1O (stereo not given)	-1.36 (inactive)	-0.101	0.588 (inactive)	0.0352 (inactive)	0.0675 (inactive)	1.1 (inactive)	-1.04	-1.26 (inactive)	-1.88 (inactive)	-2.05
CC(C)c1ccc(NN2C(C(O)c3ccc(C#N)cc3)C=CC3C(=O)N(c4ccccc4)C(=O)C32)cc1 (stereo not given)	-1.6 (inactive)	0.418	15.4 (active)	2.64 (inactive)	0.567 (inactive)	1.27 (inactive)	-1.05	-1.46 (inactive)	-3.24 (inactive)	-2.38
C=CCN1C(=O)[C@]2(CCC(=O)OC(C)(C)C)N=C(c3ccc(OCCCO)cc3)O[C@@H]2c2ccccc21	0.736 (inactive)	0.576	34.1 (active)	32.3 (active)	2.29 (inactive)	12.1 (active)	0.708	-2.67 (inactive)	0.56 (inactive)	-0.299
CO[C@H]1O[C@H](CO)[C@@H](OC(=O)Nc2ccc(Br)cc2)[C@@H]2OC(=O)[C@@H](Cc3ccccc3)C/C=C/C[C@H](Cc3ccccc3)C(=O)O[C@@H]12	0.931 (inactive)	0.057	3.36 (inactive)	0.956 (inactive)	-1.12 (inactive)	1.35 (inactive)	0.311	0.647 (inactive)	0.263 (inactive)	0.0979
O[C@@H](Cc1ccccc1)[C@@H](/C=C/C1CC1)N(CC#Cc1ccccc1)Cc1ccccc1Br	0.241 (inactive)	0.187	2.05 (inactive)	1.37 (inactive)	0.108 (inactive)	0.475 (inactive)	0.131	-0.612 (inactive)	0.221 (inactive)	-0.586
C=CCC(OC(C)=O)[C@@H]1[C@@H](N(Cc2cc3ccccc3o2)C(=O)Cc2ccc(F)cc2)c2cc(OCCCO)ccc2N1C(=O)Cc1ccc2ccccc2c1 (stereo not given in full)	-1.06 (inactive)	0.051	1.23 (inactive)	0.62 (inactive)	-0.621 (inactive)	0.184 (inactive)	-0.213	0.682 (inactive)	0.88 (inactive)	1.86
CCOC(=O)C[C@H]1[C@H](OC(=O)c2cc3ccccc3oc2=O)[C@@H](NC(=O)CC(C)C)c2cc(OCCCO)ccc2N1C(=O)c1ccc2ccccc2n1	-0.618 (inactive)	-0.0061	9.02 (active)	1.25 (inactive)	0.609 (inactive)	0.647 (inactive)	-0.679	1.01 (inactive)	1.23 (inactive)	0.7
COCCOC(=O)N1C(=O)[C@@]2(c3ccccc31)[C@H](C(=O)NC[C@H](O)c1ccccc1)[C@H]1C(=O)O[C@H](c3ccccc3)[C@H](c3ccccc3)N1[C@@H]2c1ccc(O)cc1	0.503 (inactive)	-0.671	1.89 (inactive)	0.74 (inactive)	-0.0724 (inactive)	0.786 (inactive)	0.315	1.22 (inactive)	0.4 (inactive)	0.855
CCN(CC)c1ccc(N2CC=CC34O[C@@H]5/C=C\CCCOC(=O)C5[C@H]3C(=O)N(C(C)CO)[C@@H]4C2=O)cc1 (stereo not given in full)	1.56 (inactive)	-0.0814	0.733 (inactive)	-0.264 (inactive)	1.33 (inactive)	-0.306 (inactive)	0.0073	0.275 (inactive)	-0.0723 (inactive)	0.83
CC1=C2[C@@H](CCc3ccccc3)OB(O)C[C@@H]2[C@@H]2C(=O)N(C)C(=O)[C@@H]2C1	-0.155 (inactive)	0.035	1.45 (inactive)	0.454 (inactive)	-0.249 (inactive)	0.255 (inactive)	-0.391	0.162 (inactive)	0.234 (inactive)	-0.54
COC(=O)[C@@H]1N=C(c2ccc(OCCCO)cc2)O[C@@H]1C	0.608 (inactive)	0.0945	19 (active)	2.23 (inactive)	0.404 (inactive)	0.448 (inactive)	0.299	-1.93 (inactive)	0.134 (inactive)	-0.647
COC(=O)[C@]1(CCS(=O)(=O)c2ccccc2)N=C(c2ccc(OCCCO)cc2)O[C@@H]1c1ccccc1N=[N+]=[N-]	-1.59 (inactive)	0.569	29.4 (active)	27.2 (active)	4.22 (inactive)	6.59 (inactive)	0.188	-2.07 (inactive)	0.661 (inactive)	-2.01
O=C(NCCN1CCOCC1)[C@@H]1c2ccccc2C(=O)N(Cc2ccccc2Cl)[C@H]1c1ccc(CO)cc1	0.446 (inactive)	0.121	4.63 (inactive)	0.466 (inactive)	0.297 (inactive)	0.306 (inactive)	-0.467	-0.112 (inactive)	0.34 (inactive)	-0.371
CC(C)=C1C(=O)C(c2ccccc2)=C2CN3C(=O)N(CCc4ccccc4)C(=O)[C@]3(Cc3ccc(C(F)(F)F)cc3)[C@H]21	-2.19 (inactive)	0.522	22.3 (active)	5.86 (inactive)	0.511 (inactive)	1.21 (inactive)	-0.558	-0.12 (inactive)	-1.21 (inactive)	-0.226
COC(=O)C1(CC(C)C)C=C2C(=C(c3ccccc3)C(=O)C2C)CN1 (stereo not given)	-1.03 (inactive)	1.58	1.28 (inactive)	-0.382 (inactive)	0.806 (inactive)	0.323 (inactive)	0.54	-0.00718 (inactive)	-1.48 (inactive)	-2.44
C=C[C@@H](OC)[C@H](OC(=O)Nc1ccc(OC)cc1)c1ccc(O)c(F)c1	0.308 (inactive)	0.0774	3.98 (inactive)	0.517 (inactive)	0.241 (inactive)	0.475 (inactive)	-0.012	-1.79 (inactive)	0.787 (inactive)	3.63
[N-]=[N+]=Nc1ccccc1[C@@H]1OC(c2ccc(OCCCO)cc2)=N[C@]1(Cc1ccccc1)C(=O)O	0.78 (inactive)	0.433	33.2 (active)	30 (active)	3.46 (inactive)	8.04 (active)	-0.465	-1.61 (inactive)	1.27 (inactive)	-0.586
COc1cc2c(cc1O)C(C1CC1)N(C)CC2 (stereo not given)	0.941 (inactive)	-0.0538	1.79 (inactive)	0.546 (inactive)	0.0776 (inactive)	0.573 (inactive)	-0.0452	-4.61 (inactive)	-2.57 (inactive)	-2.96
COC(=O)C/C=C/C[C@]1(O)C(=O)N(C)c2ccccc21	2.8 (inactive)	-0.147	-0.526 (inactive)	-0.562 (inactive)	-0.679 (inactive)	-1.87 (inactive)	1.26	-0.563 (inactive)	0.4 (inactive)	0.882
CC(C)N1C(=O)C[C@@](C(=O)O)(c2ccc([N+](=O)[O-])cc2)[C@H]1c1ccc(CO)cc1	1.47 (inactive)	0.188	3.45 (inactive)	0.654 (inactive)	0.415 (inactive)	0.159 (inactive)	0.126	-2.39 (inactive)	0.251 (inactive)	1.02
[N-]=[N+]=Nc1ccccc1C[C@]1(C(=O)N2CCOCC2)COC(c2ccc(OCCCO)cc2)=N1	1.59 (inactive)	0.401	24.6 (active)	7.83 (inactive)	1.52 (inactive)	-0.779 (inactive)	0.779	-3.84 (inactive)	-0.00663 (inactive)	-1.73
[N-]=[N+]=NCc1ccccc1C[C@@]1(C(N)=O)N=C(c2ccc(OCCCO)cc2)O[C@@H]1c1ccccc1	-1.25 (inactive)	0.408	27.2 (active)	19.2 (active)	0.354 (inactive)	2.58 (inactive)	-0.494	-2.31 (inactive)	0.64 (inactive)	-0.235
CCCCC(CC)C(O)C1C=CC2C(=O)N(c3ccccc3)C(=O)C2N1Nc1ccccc1F (stereo not given)	0.351 (inactive)	-0.0576	0.741 (inactive)	-0.686 (inactive)	-0.42 (inactive)	-1.57 (inactive)	0.434	-0.157 (inactive)	0.143 (inactive)	1.01
CCCN1C(=O)[C@@]2(Cc3ccccc31)N=C(c1ccc(OCCCO)cc1)O[C@H]2c1ccccc1	-0.621 (inactive)	0.396	18.6 (active)	3.99 (inactive)	2.49 (inactive)	0.986 (inactive)	-0.408	-0.135 (inactive)	-0.123 (inactive)	-1.61
COc1ccc([Si](C)(C)[C@@H]2[C@@H](CC(=O)N3Cc4ccccc4C[C@H]3CO)O[C@]3(C(=O)N(Cc4ccc(N5C(=O)c6cccc7cccc5c67)cc4)c4ccccc43)[C@H]2C)cc1	-0.967 (inactive)	0.0391	3.62 (inactive)	1.49 (inactive)	-0.149 (inactive)	0.694 (inactive)	-0.297	0.878 (inactive)	0.929 (inactive)	2.03
CCCNC(=O)[C@@]1(C)c2ccccc2C(=O)N(c2ccc(C)cn2)[C@H]1c1ccc(CO)cc1	-0.819 (inactive)	0.0533	1.57 (inactive)	0.123 (inactive)	0.181 (inactive)	0.0101 (inactive)	0.426	-1.23 (inactive)	0.155 (inactive)	0.238
